Results from PubChem BioAssay (NCI).
The panel holds about 83,000 compounds, 20% with a hit somewhere; the sample as a whole holds those more often.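 48-hour exposure, single concentration, 96-well plates; percent growth endpoint where 0 means no net growth. Active: below 10.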 Active and inactive are the calls of the source.

tested on: HL-60(TB) leukemia; test: NCI-60 one-dose screen, 48 h (100 = growth as untreated, 0 = no growth, -100 = all killed); conditions: 10 µM unless noted

Compound | growth
CCOc1cccc(/C=N/NC(=O)c2cccc(Nc3ccnc(C(F)(F)F)c3)c2)c1O | 14.1% (inactive)
O=c1oc2ccc(F)cc2c(=O)n1-c1ccc(I)cc1F | -42.8% (active)
COc1cc(-c2nc(N)n(CC(=O)Nc3ccc(/C(C)=N\O)cc3)n2)cc(OC)c1OC | 91.6% (inactive)
O=C1c2cc3c(cc2-c2c1c1cc(Cl)c(Cl)cc1c(=O)n2CCCn1ccnc1)OCO3 | -19.4% (active)
C#CC[C@@H]1C[C@]2(C)[C@H]3CC[C@@H]4[C@H]5C(C(=C)C)CC[C@]5(C(=O)NCCN(CCN)CCN)CC[C@@]4(C)[C@]3(C)CC[C@H]2C(C)(C)[C@H]1OC(C)=O (stereo not given in full) | 41.5% (inactive)
Cc1nccc2c3ccc(OCc4cn(-c5ccc(Br)cc5)nn4)cc3n(CC(C)C)c12 | -48.1% (active)
Cc1ccc(C(C)C)cc1NC(=O)Nc1ccc([N+](=O)[O-])cc1 | -8.6% (active)
N[C@@H]1CCC[C@H]1NCCCCN1C(=O)c2cccc3cc([N+](=O)[O-])cc(c23)C1=O | 30.5% (inactive)
C[C@@H](Nc1cc(F)cc(F)c1)c1cc(C(=O)N(C)C)cc2c(=O)cc(N3CCOCC3)oc12 | 40.9% (inactive)
COc1ccc2cn3c4ccc(O)cc4[nH]c(=O)c3c2c1 | -7.42% (active)
O=C1Nc2ccccc2/C1=C/C(=N/c1nnc(-c2ccc(Cl)cc2)s1)c1ccccc1 | -31.8% (active)
Oc1cccc(-c2nc(N3CCOCC3)c3c4c(sc3n2)CCCC4)c1 | 74.7% (inactive)
Nc1c(C(=O)Nc2cccc([N+](=O)[O-])c2)sc2nc3c(cc12)C(O)CCC3 (stereo not given) | 9.71% (active)
CCCCNC(=O)NS(=O)(=O)c1ccc(N2N=C(c3ccc(C)cc3C)CC2c2ccc(N(C)C)cc2)cc1 (stereo not given) | 14.4% (inactive)
O=C(NS(=O)(=O)c1ccccc1)n1cc(-c2ccncc2)c(-c2ccc(Cl)c(O)c2)n1 | 94% (inactive)
COc1ccc2c(c1)O/C(=C\c1ncc([N+](=O)[O-])n1C)C2=O | -3.86% (active)
Clc1ccc(N/N=C(\c2ccccc2)c2ccccn2)nc1 | -28.3% (active)
CCN(CC)CCCCNc1ccc(NCCCCN(CC)CC)c2c1C(=O)c1ccccc1C2=O | 70% (inactive)
CC[C@H](Nc1ncnc(N)c1C(N)=O)c1nc2cccc(NCc3ccc(C(=O)NO)cc3)c2c(=O)n1-c1ccccc1 | 126% (inactive)
Nc1nc(N)c(N=Nc2c(Br)cc(S(N)(=O)=O)cc2Br)c(N)n1 | 105% (inactive)

Compound | growth
N#Cc1c(-c2ccc(Cl)cc2)csc1NC(=O)Nc1cccc(C(F)(F)F)c1 | -13% (active)
N#C/C(=C\c1ccc(C#N)cc1)C(=O)c1ccccc1 | 92.7% (inactive)
CC1=C(SCCC(=O)OC(C[Se]C2=C(C)C(=O)c3ccccc3C2=O)C(=O)NC(C)(C)C)C(=O)c2ccccc2C1=O (stereo not given) | 8.81% (active)
Cc1nn(-c2ccc(F)cc2)c2ncnc(Nc3ccc(NC(=O)Nc4ccc(Cl)c(C(F)(F)F)c4)cc3)c12 | 13.2% (inactive)
CN(Cc1ccccc1)c1nc(Cl)c(C2CC(c3ccc(Cl)cc3)=NN2c2cc(Cl)cc(Cl)c2)s1 (stereo not given) | 102% (inactive)
c1cncc(-c2nc3ccccc3[nH]2)c1 | 94.8% (inactive)
COc1ccc(/C=C(\C#N)c2cc(OC)c3c(c2)OCO3)cc1 | -1.4% (active)
C#CCOc1cc(/C=N/Nc2nc(-c3ccc(OC)cc3)cs2)ccc1O | 97.6% (inactive)
CSc1nn(-c2ccccc2)c2ncnc(Oc3ccc(C)cc3)c12 | 98.3% (inactive)
CC(CN)[C@@H]1CC[C@]2(CO)CC[C@]3(C)[C@H](CC[C@@H]4[C@@]5(C)CCC(N)C(C)(C)[C@@H]5CC[C@]43C)[C@@H]12 (stereo not given in full) | 31.5% (inactive)
Cc1ccc(Sc2sc(-c3ccccc3)nc2[P+](c2ccccc2)(c2ccccc2)c2ccccc2)cc1 | -40.5% (active)
Clc1ccc(-c2cnc3c(-c4ccnc(N5CCNCC5)c4)cnn3c2)cc1 | -33.7% (active)
N=c1ccccn1CCO | 120% (inactive)
COc1cc(C2=NOC(c3cc(OC)c(OC)c(OC)c3)C2)ccc1OCCCCOc1cc2c(cc1OC)C(=O)N1CCC[C@H]1C=N2 (stereo not given in full) | -22.7% (active)
COc1ccc(-c2nc3sccn3c2-c2nc3c([nH]2)C(=O)c2ccccc2C3=O)cc1 | 94% (inactive)
CCOC(=O)c1ccc2c(c1)nc(-c1ccc(OCc3ccccc3)c(OC)c1)n2-c1cc(C(C)(C)C)[nH]n1 | 81.6% (inactive)
Cc1ccc(S(=O)(=O)N2CCc3ccc(O)c4c3C2Cc2cc(Cl)ccc2-4)cc1 (stereo not given) | 85.3% (inactive)
O=C1C=C(OCC=C(Cl)Cl)C(=O)c2ccccc21 | -1.08% (active)
CNC(=O)c1ccccc1Sc1ccc2c(/C=C/c3ccccn3)n[nH]c2c1 | 12.6% (inactive)
CN1CCN(C(=O)C(C)(C)c2ccc(C(=O)Nc3cn4cc(-c5ccncc5)ccc4n3)cc2)CC1 | 7.51% (active)
